# Assay results taken from PMC7862700, “An all-to-all approach to the identification of sequence-specific readers for epigenetic DNA modifications on cytosine”.
# Tests used:
# Assay in all cases: DAPPL (digital affinity profiling via proximity ligation, sequencing); 10 mM Tris-HCl pH 7.5, 50 mM NaCl, 1 mM DTT, 4% glycerol, room temperature, 30 min; GST-TFs on glutathione beads, 16-mer random dsDNA library, 0.1% formaldehyde crosslink after washing; high values mean tight binding
# FEV = molecular target: T1, FEV (Homo sapiens, UniProt Q99581 1-238); conditions: protein: recombinant; tags: N-terminal GST; dsDNA, one strand shown
# T1 sequence: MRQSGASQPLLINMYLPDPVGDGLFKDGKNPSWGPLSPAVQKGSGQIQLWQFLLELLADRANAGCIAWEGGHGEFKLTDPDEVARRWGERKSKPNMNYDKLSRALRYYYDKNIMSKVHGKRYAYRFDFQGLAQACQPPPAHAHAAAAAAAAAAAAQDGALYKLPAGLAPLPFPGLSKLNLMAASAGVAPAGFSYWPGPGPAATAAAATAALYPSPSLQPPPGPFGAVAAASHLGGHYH
# Outline: (§1)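 Binding signal is each hexamer's read frequency for a factor divided by its frequency in the tag-only sample. The factors were GST-fused human transcription factors from yeast, captured on glutathione beads, DNA-barcoded and pooled with that sample. Pools were incubated with 200 nmole of a random double-stranded 16-mer DNA library in Tris/NaCl/DTT/glycerol buffer at room temperature for 30 min, then washed, crosslinked with 0.1% formaldehyde, proximity-ligated with BsaI/T4 ligase (1 h, 37 °C), PCR-amplified and sequenced on an Illumina NextSeq500.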
# ETV5 = ETV5 (Homo sapiens, UniProt P41161 1-510); conditions: protein: recombinant; tags: N-terminal GST; dsDNA, one strand shown
# Outline: as §1
# HSF1 = HSF1 (Homo sapiens, UniProt Q00613 1-529); conditions: protein: recombinant; tags: N-terminal GST; chain copies: 3; dsDNA, one strand shown
# Outline: as §1
# SPIC = molecular target: T2, SPIC (Homo sapiens, UniProt Q8N5J4 1-248); conditions: protein: recombinant; tags: N-terminal GST; dsDNA, one strand shown
# T2 sequence: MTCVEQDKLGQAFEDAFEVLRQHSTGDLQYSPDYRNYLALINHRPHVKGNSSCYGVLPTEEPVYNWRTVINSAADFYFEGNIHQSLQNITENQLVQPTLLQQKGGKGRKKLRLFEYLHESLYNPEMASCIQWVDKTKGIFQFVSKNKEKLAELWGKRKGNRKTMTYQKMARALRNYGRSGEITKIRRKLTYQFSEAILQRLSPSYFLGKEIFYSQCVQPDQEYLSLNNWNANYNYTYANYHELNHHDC
# Outline: as §1
# ELF4 = ELF4 (Homo sapiens, UniProt Q99607 1-663); conditions: protein: recombinant; tags: N-terminal GST; dsDNA, one strand shown
# Outline: as §1
# ELK4 = molecular target: T3, ELK4 (Homo sapiens, UniProt P28324-2 1-405); conditions: protein: recombinant; tags: N-terminal GST; dsDNA, one strand shown
# T3 sequence: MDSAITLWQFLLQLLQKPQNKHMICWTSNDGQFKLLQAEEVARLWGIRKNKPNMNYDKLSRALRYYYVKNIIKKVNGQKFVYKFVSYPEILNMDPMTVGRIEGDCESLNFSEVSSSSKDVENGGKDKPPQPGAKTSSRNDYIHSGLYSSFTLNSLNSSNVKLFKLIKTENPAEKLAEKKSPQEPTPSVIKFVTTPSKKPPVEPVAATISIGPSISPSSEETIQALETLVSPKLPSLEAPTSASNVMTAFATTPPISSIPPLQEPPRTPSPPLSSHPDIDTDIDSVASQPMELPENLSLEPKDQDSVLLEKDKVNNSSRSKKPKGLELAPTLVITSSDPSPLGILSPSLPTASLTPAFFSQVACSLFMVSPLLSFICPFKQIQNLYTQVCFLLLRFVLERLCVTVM
# Outline: as §1
# ETV2 = molecular target: T4, ETV2 (Homo sapiens, UniProt O00321 1-342); conditions: protein: recombinant; tags: N-terminal GST; dsDNA, one strand shown
# T4 sequence: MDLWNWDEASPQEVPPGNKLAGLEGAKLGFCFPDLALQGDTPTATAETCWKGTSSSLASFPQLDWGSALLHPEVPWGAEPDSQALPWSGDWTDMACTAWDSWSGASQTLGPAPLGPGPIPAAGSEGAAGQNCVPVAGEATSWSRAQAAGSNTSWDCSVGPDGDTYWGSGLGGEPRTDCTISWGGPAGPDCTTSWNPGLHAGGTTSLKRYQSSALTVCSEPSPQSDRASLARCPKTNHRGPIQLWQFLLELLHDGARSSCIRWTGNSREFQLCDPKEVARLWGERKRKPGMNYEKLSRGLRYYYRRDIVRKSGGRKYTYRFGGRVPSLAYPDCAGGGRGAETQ
# Outline: as §1
# ELF3 = molecular target: T5, ELF3 (Homo sapiens, UniProt P78545 1-371); conditions: protein: recombinant; tags: N-terminal GST; dsDNA, one strand shown
# T5 sequence: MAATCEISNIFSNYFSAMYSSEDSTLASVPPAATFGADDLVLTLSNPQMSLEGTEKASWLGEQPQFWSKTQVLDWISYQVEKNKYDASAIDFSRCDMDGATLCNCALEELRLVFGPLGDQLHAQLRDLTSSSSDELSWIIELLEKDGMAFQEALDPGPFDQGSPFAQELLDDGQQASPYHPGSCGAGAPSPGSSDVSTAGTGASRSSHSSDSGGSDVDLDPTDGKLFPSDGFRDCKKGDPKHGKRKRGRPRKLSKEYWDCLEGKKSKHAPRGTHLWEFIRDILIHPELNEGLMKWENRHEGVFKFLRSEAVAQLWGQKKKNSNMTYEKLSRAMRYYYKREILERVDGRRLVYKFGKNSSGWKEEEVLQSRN
# Outline: as §1
# CRX = CRX (Homo sapiens, UniProt O43186 1-299); conditions: protein: recombinant; tags: N-terminal GST; dsDNA, one strand shown
# Outline: as §1
# ETV1 = ETV1 (Homo sapiens, UniProt P50549 1-477); conditions: protein: recombinant; tags: N-terminal GST; dsDNA, one strand shown
# Outline: as §1
# ERF = molecular target: T6, ERF (Homo sapiens, UniProt P50548 1-548); conditions: protein: recombinant; tags: N-terminal GST; dsDNA, one strand shown
# T6 sequence: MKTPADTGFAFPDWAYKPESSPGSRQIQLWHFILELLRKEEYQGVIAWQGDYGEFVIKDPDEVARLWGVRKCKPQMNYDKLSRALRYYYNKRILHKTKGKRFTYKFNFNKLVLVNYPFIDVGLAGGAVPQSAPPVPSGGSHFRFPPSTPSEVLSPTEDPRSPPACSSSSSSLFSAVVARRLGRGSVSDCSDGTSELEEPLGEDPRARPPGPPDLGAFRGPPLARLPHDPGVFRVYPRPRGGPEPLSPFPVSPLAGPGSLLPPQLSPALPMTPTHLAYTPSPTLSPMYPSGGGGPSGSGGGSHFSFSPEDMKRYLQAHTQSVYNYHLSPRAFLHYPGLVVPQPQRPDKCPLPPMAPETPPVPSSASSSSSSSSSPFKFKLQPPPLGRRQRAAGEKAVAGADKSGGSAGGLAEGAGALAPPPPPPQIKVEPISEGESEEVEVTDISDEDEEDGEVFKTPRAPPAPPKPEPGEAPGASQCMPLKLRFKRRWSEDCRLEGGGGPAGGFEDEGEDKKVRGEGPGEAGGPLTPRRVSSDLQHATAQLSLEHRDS
# Outline: as §1
# ETV3L = molecular target: T7, ETV3L (Homo sapiens, UniProt Q6ZN32 1-361); conditions: protein: recombinant; tags: N-terminal GST; dsDNA, one strand shown
# T7 sequence: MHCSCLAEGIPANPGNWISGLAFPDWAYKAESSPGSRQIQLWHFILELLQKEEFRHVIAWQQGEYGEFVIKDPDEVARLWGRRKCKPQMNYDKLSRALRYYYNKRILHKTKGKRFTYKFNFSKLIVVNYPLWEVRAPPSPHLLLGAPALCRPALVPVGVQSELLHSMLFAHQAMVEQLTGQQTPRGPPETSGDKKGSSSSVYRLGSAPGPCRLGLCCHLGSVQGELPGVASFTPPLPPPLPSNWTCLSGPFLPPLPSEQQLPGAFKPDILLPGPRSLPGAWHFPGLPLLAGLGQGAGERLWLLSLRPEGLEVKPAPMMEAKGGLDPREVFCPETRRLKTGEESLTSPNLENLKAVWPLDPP
# Outline: as §1
# ETS2 = molecular target: T8, ETS2 (Homo sapiens, UniProt P15036 1-469); conditions: protein: recombinant; tags: N-terminal GST; dsDNA, one strand shown
# T8 sequence: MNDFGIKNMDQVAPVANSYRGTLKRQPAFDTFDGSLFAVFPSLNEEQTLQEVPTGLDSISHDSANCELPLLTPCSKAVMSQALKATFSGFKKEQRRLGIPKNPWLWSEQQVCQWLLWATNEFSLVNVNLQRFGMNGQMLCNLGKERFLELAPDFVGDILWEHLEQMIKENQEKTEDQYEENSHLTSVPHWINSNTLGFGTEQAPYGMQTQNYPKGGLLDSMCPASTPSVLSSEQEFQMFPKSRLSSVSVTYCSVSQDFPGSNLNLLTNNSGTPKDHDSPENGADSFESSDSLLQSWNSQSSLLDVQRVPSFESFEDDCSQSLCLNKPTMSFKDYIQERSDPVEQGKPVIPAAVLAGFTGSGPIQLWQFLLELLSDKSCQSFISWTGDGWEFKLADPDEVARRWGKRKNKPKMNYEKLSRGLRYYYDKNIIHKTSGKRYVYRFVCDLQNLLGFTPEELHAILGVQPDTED
# Outline: as §1
# SPDEF = molecular target: T9, SPDEF (Homo sapiens, UniProt O95238 1-335); conditions: protein: recombinant; tags: N-terminal GST; dsDNA, one strand shown
# T9 sequence: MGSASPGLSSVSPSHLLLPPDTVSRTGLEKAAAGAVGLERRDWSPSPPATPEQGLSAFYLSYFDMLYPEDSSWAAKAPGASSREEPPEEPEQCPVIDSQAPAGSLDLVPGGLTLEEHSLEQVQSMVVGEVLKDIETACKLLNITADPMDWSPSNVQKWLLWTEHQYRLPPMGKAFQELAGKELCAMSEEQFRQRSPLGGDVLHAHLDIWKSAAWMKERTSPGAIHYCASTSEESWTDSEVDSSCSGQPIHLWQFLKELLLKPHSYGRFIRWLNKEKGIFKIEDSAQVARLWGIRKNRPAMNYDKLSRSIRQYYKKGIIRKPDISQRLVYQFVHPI
# Outline: as §1
# ETV7 = molecular target: T10, ETV7 (Homo sapiens, UniProt Q9Y603 1-341); conditions: protein: recombinant; tags: N-terminal GST; dsDNA, one strand shown
# T10 sequence: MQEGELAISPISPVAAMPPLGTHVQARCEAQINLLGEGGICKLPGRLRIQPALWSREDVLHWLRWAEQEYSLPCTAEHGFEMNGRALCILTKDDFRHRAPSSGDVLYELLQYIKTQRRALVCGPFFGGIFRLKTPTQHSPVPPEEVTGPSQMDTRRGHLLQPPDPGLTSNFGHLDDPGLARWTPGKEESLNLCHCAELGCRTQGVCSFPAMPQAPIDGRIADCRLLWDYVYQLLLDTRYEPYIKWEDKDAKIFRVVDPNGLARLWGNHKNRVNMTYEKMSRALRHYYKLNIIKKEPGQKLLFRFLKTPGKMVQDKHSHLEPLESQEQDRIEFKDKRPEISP
# Outline: as §1
# ELF5 = molecular target: T11, ELF5 (Homo sapiens, UniProt Q9UKW6-2 1-255); conditions: protein: recombinant; tags: N-terminal GST; dsDNA, one strand shown
# T11 sequence: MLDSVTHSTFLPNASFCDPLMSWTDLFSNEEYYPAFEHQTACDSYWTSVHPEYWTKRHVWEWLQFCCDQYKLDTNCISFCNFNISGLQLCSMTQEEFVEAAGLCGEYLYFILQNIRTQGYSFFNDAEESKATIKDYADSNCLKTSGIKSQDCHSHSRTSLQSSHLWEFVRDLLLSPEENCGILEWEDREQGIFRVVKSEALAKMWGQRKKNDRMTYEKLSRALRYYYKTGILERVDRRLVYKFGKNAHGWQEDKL
# Outline: as §1
# ETV3 = molecular target: T12, ETV3 (Homo sapiens, UniProt P41162-2 1-143); conditions: protein: recombinant; tags: N-terminal GST; dsDNA, one strand shown
# T12 sequence: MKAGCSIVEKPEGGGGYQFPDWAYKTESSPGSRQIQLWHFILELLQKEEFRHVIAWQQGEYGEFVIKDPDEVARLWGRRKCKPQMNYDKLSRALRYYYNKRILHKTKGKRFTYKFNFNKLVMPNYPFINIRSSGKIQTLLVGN
# Outline: as §1
# ETV6 = ETV6 (Homo sapiens, UniProt P41212 1-452); conditions: protein: recombinant; tags: N-terminal GST; dsDNA, one strand shown
# Outline: as §1
# Sequence of CRX (O43186 whole entry): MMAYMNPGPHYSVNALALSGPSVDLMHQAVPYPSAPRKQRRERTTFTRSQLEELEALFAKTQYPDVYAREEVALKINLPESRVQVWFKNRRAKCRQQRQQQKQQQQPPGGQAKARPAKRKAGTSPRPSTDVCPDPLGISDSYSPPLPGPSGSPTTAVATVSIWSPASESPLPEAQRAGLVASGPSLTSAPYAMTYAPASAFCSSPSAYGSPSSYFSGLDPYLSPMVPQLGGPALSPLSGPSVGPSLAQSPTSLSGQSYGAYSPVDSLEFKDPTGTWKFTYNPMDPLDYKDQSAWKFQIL
# Sequence of HSF1 (Q00613 whole entry): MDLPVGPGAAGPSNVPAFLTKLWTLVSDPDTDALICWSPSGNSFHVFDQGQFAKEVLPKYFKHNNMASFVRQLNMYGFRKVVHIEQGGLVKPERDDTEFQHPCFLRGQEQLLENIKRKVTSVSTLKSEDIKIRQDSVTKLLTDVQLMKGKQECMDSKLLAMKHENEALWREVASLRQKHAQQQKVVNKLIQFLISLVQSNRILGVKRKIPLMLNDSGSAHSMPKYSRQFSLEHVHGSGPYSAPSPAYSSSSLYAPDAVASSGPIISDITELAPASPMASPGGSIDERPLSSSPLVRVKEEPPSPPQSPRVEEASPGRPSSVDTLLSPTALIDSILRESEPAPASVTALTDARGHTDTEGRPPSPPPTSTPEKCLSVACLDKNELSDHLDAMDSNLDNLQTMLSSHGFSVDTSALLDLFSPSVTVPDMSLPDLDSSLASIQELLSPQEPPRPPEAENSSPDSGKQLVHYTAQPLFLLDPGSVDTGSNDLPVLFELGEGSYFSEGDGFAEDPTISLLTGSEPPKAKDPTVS
# Sequence of ETV6 (P41212 whole entry): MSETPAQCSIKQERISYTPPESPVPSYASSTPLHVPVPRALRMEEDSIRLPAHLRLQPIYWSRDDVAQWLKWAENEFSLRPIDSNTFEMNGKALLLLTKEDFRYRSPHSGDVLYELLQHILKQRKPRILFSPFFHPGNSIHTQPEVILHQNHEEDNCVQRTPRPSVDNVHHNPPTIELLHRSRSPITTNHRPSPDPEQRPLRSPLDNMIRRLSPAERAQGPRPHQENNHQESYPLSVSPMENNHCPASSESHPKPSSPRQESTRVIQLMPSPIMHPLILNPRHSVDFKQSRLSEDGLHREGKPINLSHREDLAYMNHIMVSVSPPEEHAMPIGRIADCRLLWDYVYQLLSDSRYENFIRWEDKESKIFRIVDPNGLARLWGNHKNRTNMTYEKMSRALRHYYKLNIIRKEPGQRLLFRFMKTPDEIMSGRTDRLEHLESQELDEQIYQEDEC
# Sequence of ETV5 (P41161 whole entry): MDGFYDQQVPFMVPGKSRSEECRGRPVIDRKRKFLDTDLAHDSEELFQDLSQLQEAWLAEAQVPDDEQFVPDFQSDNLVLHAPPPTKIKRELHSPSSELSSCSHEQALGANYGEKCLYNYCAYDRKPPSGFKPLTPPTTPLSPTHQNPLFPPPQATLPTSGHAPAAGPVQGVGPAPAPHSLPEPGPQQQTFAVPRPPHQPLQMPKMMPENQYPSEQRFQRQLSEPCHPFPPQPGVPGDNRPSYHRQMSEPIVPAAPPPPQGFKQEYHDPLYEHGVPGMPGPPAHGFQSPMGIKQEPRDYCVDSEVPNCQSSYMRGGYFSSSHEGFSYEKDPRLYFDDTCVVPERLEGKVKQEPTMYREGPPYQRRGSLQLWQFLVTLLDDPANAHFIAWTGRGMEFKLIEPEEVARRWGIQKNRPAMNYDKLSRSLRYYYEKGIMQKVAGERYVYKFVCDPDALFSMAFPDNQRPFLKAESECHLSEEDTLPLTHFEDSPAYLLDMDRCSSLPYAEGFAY
# Sequence of ETV1 (P50549 whole entry): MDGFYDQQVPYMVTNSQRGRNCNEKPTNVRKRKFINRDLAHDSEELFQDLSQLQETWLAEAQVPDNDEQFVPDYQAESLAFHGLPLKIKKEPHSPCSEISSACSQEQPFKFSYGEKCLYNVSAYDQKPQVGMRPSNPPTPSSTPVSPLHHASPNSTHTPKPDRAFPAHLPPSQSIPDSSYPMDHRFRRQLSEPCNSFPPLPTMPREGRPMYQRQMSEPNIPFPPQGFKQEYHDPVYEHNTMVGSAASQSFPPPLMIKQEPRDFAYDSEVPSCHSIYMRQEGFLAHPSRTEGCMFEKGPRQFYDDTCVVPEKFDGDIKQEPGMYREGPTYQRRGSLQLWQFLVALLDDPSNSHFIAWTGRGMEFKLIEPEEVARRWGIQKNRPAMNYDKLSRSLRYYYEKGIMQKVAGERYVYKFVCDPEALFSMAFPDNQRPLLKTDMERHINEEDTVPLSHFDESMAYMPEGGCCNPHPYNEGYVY
# Sequence of ELF4 (Q99607 whole entry): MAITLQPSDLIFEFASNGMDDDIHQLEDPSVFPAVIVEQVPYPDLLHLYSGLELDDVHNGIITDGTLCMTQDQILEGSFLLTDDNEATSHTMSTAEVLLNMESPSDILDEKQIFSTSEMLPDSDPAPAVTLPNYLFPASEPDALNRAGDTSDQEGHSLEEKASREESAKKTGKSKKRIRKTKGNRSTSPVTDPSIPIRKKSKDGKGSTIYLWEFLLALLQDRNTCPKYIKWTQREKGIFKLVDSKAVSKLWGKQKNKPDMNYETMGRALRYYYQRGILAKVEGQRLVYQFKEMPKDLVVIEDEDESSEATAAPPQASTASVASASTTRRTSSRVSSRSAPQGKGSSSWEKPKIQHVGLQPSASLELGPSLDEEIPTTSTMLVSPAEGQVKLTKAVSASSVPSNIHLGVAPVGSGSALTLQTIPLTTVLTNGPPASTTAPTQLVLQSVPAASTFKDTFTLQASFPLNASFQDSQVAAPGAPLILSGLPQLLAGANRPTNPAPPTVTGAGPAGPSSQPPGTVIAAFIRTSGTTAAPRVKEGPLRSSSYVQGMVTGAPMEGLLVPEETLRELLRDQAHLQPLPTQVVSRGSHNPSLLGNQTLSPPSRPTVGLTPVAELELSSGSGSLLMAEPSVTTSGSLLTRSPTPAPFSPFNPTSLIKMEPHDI
sequence,measurement,setting,value
CAGCTT,binding signal,FEV,"1.2 fold enrichment (6-mer frequency, TF over GST control)"
same,binding signal,ETV5,"1.17 fold enrichment (6-mer frequency, TF over GST control)"
same,binding signal,HSF1,"1.43 fold enrichment (6-mer frequency, TF over GST control)"
same,binding signal,SPIC,"1.01 fold enrichment (6-mer frequency, TF over GST control)"
same,binding signal,ELF4,"1.19 fold enrichment (6-mer frequency, TF over GST control)"
same,binding signal,ELK4,"1.24 fold enrichment (6-mer frequency, TF over GST control)"
same,binding signal,ETV2,"1.36 fold enrichment (6-mer frequency, TF over GST control)"
same,binding signal,ELF3,"1.19 fold enrichment (6-mer frequency, TF over GST control)"
same,binding signal,CRX,"1.9 fold enrichment (6-mer frequency, TF over GST control)"
same,binding signal,ETV1,"1.16 fold enrichment (6-mer frequency, TF over GST control)"
same,binding signal,ERF,"1.28 fold enrichment (6-mer frequency, TF over GST control)"
same,binding signal,ETV3L,"1.2 fold enrichment (6-mer frequency, TF over GST control)"
same,binding signal,ETS2,"1.21 fold enrichment (6-mer frequency, TF over GST control)"
same,binding signal,SPDEF,"1.24 fold enrichment (6-mer frequency, TF over GST control)"
same,binding signal,ETV7,"1.15 fold enrichment (6-mer frequency, TF over GST control)"
same,binding signal,ELF5,"1.11 fold enrichment (6-mer frequency, TF over GST control)"
same,binding signal,ETV3,"1.21 fold enrichment (6-mer frequency, TF over GST control)"
same,binding signal,ETV6,"1.11 fold enrichment (6-mer frequency, TF over GST control)"
